Bioassay records as filed in PubChem BioAssay.
Many of the other results were omitted from the sample, so hits are more common in it than they were.
FBPA Giardia inh: Giardia lamblia aldolase inhibition; A8B2U2; purified Giardia FBPA; Potency, µM (doses to about 59.6 µM), hits mostly inhibitors; 290,000 compounds, 0.71% hits; AID 2451; note: nearly all actives have a fitted effect of over 55% in size
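40 nM FBPA preincubated 10 min at RT with compound (up to 57.5 uM final), then substrate plus GAPDH/TPI/NAD/arsenate coupling and diaphorase/resazurin added. Fluorescence read after 20 min at RT, 525/598 nm.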
TbPYK inhibitor: T. brucei pyruvate kinase inhibition. Q57TT1. Potency, µM (top dose mostly 76.8 µM), actives largely listed as inhibitors. TbPYK enzyme, Kinase-Glo Plus ATP luminescence, 45 min. 410,000 compounds, 0.12% hits; note: nearly all actives have a fitted effect of over 50% in size
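Assay buffer: 50 mM TEA pH 7.2, 100 mM KCl, 10 mM MgCl2, 0.05% BSA, 0.01% Tween-20. Pyruvate kinase from T. brucei plus substrate met compound, then ADP (130 uM final). Luminescence was read post 45 min RT.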
RE007 growth inh: less growth of the S. pombe RE007 Vpr strain; S. pombe RE007 Vpr strain, BacTiter-Glo ATP luminescence, 24 h; 360,000 compounds, 0.21% hits; Potency, µM (titrated, usually from 92.2 µM), most hits filed as inhibitors; active = well fitted falling curve with a large enough effect; inconclusive = small, poorly fitted or top-dose-only effect; inactive = no such curve, though single readings can be large or run the other way; note: nearly all actives have a fitted effect of over 50% in size
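Fission yeast RE007 carrying one integrated HIV-1 vpr copy, seeded at OD 0.01 in PMG+AL medium with 23 nL pinned compound. Grown 24 h at 30 degrees; viability read by BacTiter-Glo luminescence after 5 min.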
LmPK inhibitor: inhibitors of Leishmania mexicana pyruvate kinase; Q27686; purified LmPK, Kinase-Glo ATP luminescence, 1 h; Potency, µM (series often up to 57.5 µM), most hits filed as inhibitors; 290,000 compounds, 0.37% hits; AID 1721
Target sequence (Q27686 whole entry, looked up): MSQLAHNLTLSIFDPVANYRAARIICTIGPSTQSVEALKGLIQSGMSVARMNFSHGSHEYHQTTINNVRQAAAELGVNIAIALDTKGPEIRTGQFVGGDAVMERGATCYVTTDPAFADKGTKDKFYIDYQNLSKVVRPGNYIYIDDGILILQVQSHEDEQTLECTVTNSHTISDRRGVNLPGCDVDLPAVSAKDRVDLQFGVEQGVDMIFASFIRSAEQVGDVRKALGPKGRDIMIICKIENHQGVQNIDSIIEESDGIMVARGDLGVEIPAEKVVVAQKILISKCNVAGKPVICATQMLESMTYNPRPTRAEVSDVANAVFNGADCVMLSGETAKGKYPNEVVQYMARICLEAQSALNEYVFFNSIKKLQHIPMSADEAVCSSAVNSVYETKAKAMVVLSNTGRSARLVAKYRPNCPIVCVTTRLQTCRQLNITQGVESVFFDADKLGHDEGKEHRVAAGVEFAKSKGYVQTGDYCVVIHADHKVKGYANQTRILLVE
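Purified LmPK (0.1 nM) converted ADP (0.1 mM) to ATP with PEP (0.5 mM) in imidazole buffer pH 7.2 with KCl and MgCl2, 1 h at room temperature. ATP was read by Kinase-Glo luminescence; data normalized to uninhibited and no-enzyme controls.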
Cycloheximide cs: affects cycloheximide protein synthesis inhibition readout, counter-screen. cell reporter, cycloheximide protein synthesis inhibition counterscreen. max response, %. 300,000 compounds, 12% hits; in the data active = max response mostly above about 13%, no sharp cut-off; inactive = mostly below about 14%; note: read at 38.3 µM for the half of the compounds with a filed dose
Shiga inhibitor: Shiga toxin inhibition; Vero cells, Shiga toxin protein synthesis inhibition reporter; inhibition, % at 38.7 µM; 290,000 compounds, 9.2% hits; AID 2315; in the data active = inhibition mostly above about 28%, no sharp cut-off; inactive = mostly below about 43%
Numbers stand for hits; i = inactive; ? = inconclusive; nt = no result shown; + = active, no number; [ ] = remark or other dose. Unless noted, calls come from the whole dose curve; as a rule, active = well fitted curve in the direction sought with a large enough effect; inconclusive = small, poorly fitted or top-dose-only effect, or another doubt; inactive = no such curve, though single readings can be large; an effect the other way counts as inactive or inconclusive.

SMILES | FBPA Giardia inh | TbPYK inhibitor | RE007 growth inh | LmPK inhibitor | Cycloheximide cs | Shiga inhibitor
Cc1cc(NC(=O)c2ccc3c(c2)C(=O)N(CC(C)C)C3=O)no1 | i | i | i | i | i | i
O=C(NCC1CCCCC1)c1cc2ccccc2cc1O | nt | i | i | i | 32 | 74
CCC(=O)NC(=S)Nc1ccc(S(=O)(=O)N2CCN(C)CC2)cc1 | i | i | i | i | i | i
C[C@H]1[C@@H]2Cc3ccc(O)cc3[C@]1(C)CCN2C | nt | i | nt | nt | nt | nt
Cc1ccc(NC(=O)C2=C(O)CCn3c2nc2ccccc23)cc1 | i | i | i | i | 21.9 | i
CC(C)c1nc(-c2ccc([N+](=O)[O-])cc2)cs1 | i | i | nt | i | 39 | 56
CCCOc1ccc(N2C(=O)CC(N3CCCC(C(=O)N4CCCC4)C3)C2=O)cc1 (centres undefined) | i | i | 18µM | i | i | i
Cc1cc(NC(=O)c2ccccc2F)on1 | i | i | i | i | 42 | 67
COc1ccc(C(=O)Nc2cc(-c3ccccc3)nn2-c2ccccc2F)cc1 | nt | i | i | nt | nt | nt
COc1ccc(CNc2nc(-c3ccc(OC)cc3)cc(C(F)(F)F)n2)cc1 | nt | i | nt | nt | nt | nt
CC(C)(C)NC(=O)c1ccc(COc2ccc(Cl)cc2Cl)o1 | i | i | i | i | i | i
O=C(CN1CCCCC1)Nc1nnc(-c2ccccc2)s1 | i | i | i | i | 20.0 | 71.8
CC(C)(C)NS(=O)(=O)c1ccc(CCC(=O)Nc2ccc3c(c2)OCO3)cc1 | i | i | i | i | i | i
COc1ccc(COC(=O)N/N=C2/C[C@@H](O)[C@@H](O)[C@@H]3[C@@H]4C(=O)N(Cc5ccccc5)C(=O)[C@H]4CC[C@H]23)cc1 | i[12.9 µM] | nt | nt | nt | nt | nt
COc1cc(/C=N\NC(=O)OC(C)(C)C)ccc1OC(=O)c1ccco1 | i | i | i | i | i | 82
CCOc1ccc(C(=O)NCC(c2cccs2)S(=O)(=O)c2ccccc2)cc1 (centres undefined) | nt | i | nt | nt | nt | nt
CCOc1ccccc1-c1noc(CSc2nnc(-c3ccccc3)n2-c2ccc(F)cc2)n1 | nt | i | nt | nt | nt | nt
O=C(CN1CCCC1)Nc1ccc(NC(=O)Nc2ccccc2)cc1 | i | i | i | i | 39 | 54
CC1CCN(c2nc3ccc(C(=O)N4CCN(Cc5ccc6c(c5)OCO6)CC4)cc3s2)CC1 | i | i | i | i | 136 | +
CCNC(C)Cc1ccc2c(c1)OCO2 (centres undefined) | nt | i | nt | nt | nt | nt
COC(=O)N/N=C/c1c(C)nn(-c2cccc(Cl)c2)c1Cl | i | i | i | i | 49.2 | 54.7
Cc1cc(C(=O)Nc2ccc(Br)cn2)sc1C | nt | i | ? | nt | nt | nt
Cn1c(O)c(N=NC(N)=S)c2ccccc21 | nt | i | nt | nt | nt | nt
O=C(Cc1nnc(NC(=O)Nc2ccc(F)cc2)s1)Nc1ccccc1 | i | i | i | i | i | i
Cc1cccc(N=Nc2c(C)c(C#N)c(O)[nH]c2=O)c1 | i | i | i | i | 14 | i
SMILES | FBPA Giardia inh | TbPYK inhibitor | RE007 growth inh | LmPK inhibitor | Cycloheximide cs | Shiga inhibitor
CCOc1cccc(C(=O)Nc2cccc(C(C)=O)c2)c1 | i | i | i | i | 39.5 | 68.3
C#CCn1c(=NC(=O)c2ccco2)sc2cccc(Cl)c21 | i | i | i | i | 13 | i
Oc1c(Br)cc(Br)cc1-c1nc2ccccc2s1 | nt | i | nt | nt | nt | nt
COc1cccc(C(=O)NC(=S)Nc2ccc(N(C)C)cc2)c1 | i | i | i | i | 33.6 | 101.7
CCOc1cc(/C=C/c2ccc3cccc([N+](=O)[O-])c3n2)cc(Cl)c1O | i | i | i | i | 10.8 | i
C(=N\n1cnnc1)/c1ccc(OCc2cccc3ccccc23)cc1 | i | i | i | i | 20.4 | i
Nc1ccccc1SCc1cn2ccccc2n1 | i | i | i | i | 68 | 55
CCCSc1nnc(N)s1 | i | i | i | i | i | i
CCc1ccc(Nc2n[n+](-c3ccccc3)c(-c3cc(OC)c(OC)cc3Br)s2)cc1 | i | i | i | i | i | i
COc1ccc(NC(=O)C2Cc3ccccc3CN2S(=O)(=O)c2ccccc2)cc1OC (centres undefined) | nt | i | nt | nt | nt | nt
